# Test results reported in ChEMBL document CHEMBL1961873, “Compounds: GSK PKIS; Assays: Nanosyn kinase panel” (2012).
# What was measured:
# [1] = molecular target: Mitogen-activated protein kinase 3 (Homo sapiens) (UniProt P27361); settings: at 1 µM;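 note: values are mean percent inhibition of MAPK3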
# [2] = molecular target: SRSF protein kinase 3 (Homo sapiens) (UniProt Q9UPE1); settings: at 0.1 µM
# [3] = molecular target: SRSF protein kinase 3 (Homo sapiens) (UniProt Q9UPE1); settings: at 1 µM
# [4] = molecular target: Mitogen-activated protein kinase 14 (Homo sapiens) (UniProt Q16539); settings: at 0.1 µM
# [5] = molecular target: Mitogen-activated protein kinase 14 (Homo sapiens) (UniProt Q16539); settings: at 1 µM
# [6] = molecular target: Mitogen-activated protein kinase 11 (Homo sapiens) (UniProt Q15759); settings: at 0.1 µM
# [7] = molecular target: Mitogen-activated protein kinase 11 (Homo sapiens) (UniProt Q15759); settings: at 1 µM
# [8] = molecular target: T1, Mitogen-activated protein kinase 13 (Homo sapiens) (UniProt O15264); settings: at 0.1 µM
# T1 sequence (whole entry): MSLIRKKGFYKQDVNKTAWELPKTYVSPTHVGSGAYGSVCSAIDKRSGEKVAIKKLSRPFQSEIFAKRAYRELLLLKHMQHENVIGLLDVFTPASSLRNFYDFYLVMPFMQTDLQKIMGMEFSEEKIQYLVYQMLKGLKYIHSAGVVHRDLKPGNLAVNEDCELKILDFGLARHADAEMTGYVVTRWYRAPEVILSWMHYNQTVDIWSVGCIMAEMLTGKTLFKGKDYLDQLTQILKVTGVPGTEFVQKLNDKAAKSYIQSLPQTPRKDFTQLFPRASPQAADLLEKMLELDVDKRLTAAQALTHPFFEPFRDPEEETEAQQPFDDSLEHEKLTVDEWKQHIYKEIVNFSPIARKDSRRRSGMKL
# [9] = molecular target: T1, Mitogen-activated protein kinase 13 (Homo sapiens); settings: at 1 µM
# [10] = molecular target: T2, Mitogen-activated protein kinase 12 (Homo sapiens) (UniProt P53778); settings: at 0.1 µM
# T2 sequence (whole entry): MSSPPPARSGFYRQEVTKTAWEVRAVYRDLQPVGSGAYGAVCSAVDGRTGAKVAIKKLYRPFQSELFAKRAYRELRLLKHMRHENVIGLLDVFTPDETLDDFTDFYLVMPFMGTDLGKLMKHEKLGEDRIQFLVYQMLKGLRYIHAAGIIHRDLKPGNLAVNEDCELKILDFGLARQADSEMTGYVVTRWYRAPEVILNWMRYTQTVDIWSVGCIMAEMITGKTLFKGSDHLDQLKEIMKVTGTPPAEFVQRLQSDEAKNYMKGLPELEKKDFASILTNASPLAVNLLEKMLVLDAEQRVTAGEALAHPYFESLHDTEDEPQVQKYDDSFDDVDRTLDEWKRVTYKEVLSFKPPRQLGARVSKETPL
# [11] = molecular target: T2, Mitogen-activated protein kinase 12 (Homo sapiens); settings: at 1 µM
# [12] = molecular target: SRSF protein kinase 1 (Homo sapiens) (UniProt Q96SB4); settings: at 0.1 µM
# [13] = molecular target: SRSF protein kinase 1 (Homo sapiens) (UniProt Q96SB4); settings: at 1 µM
# [14] = molecular target: Phosphatidylinositol 4,5-bisphosphate 3-kinase catalytic subunit alpha isoform (Homo sapiens) (UniProt P42336); settings: at 0.1 µM
# [15] = molecular target: Phosphatidylinositol 4,5-bisphosphate 3-kinase catalytic subunit alpha isoform (Homo sapiens) (UniProt P42336); settings: at 1 µM
# [16] = molecular target: T3, Phosphatidylinositol 4,5-bisphosphate 3-kinase catalytic subunit delta isoform (Homo sapiens) (UniProt O00329); settings: at 0.1 µM
# T3 sequence (whole entry): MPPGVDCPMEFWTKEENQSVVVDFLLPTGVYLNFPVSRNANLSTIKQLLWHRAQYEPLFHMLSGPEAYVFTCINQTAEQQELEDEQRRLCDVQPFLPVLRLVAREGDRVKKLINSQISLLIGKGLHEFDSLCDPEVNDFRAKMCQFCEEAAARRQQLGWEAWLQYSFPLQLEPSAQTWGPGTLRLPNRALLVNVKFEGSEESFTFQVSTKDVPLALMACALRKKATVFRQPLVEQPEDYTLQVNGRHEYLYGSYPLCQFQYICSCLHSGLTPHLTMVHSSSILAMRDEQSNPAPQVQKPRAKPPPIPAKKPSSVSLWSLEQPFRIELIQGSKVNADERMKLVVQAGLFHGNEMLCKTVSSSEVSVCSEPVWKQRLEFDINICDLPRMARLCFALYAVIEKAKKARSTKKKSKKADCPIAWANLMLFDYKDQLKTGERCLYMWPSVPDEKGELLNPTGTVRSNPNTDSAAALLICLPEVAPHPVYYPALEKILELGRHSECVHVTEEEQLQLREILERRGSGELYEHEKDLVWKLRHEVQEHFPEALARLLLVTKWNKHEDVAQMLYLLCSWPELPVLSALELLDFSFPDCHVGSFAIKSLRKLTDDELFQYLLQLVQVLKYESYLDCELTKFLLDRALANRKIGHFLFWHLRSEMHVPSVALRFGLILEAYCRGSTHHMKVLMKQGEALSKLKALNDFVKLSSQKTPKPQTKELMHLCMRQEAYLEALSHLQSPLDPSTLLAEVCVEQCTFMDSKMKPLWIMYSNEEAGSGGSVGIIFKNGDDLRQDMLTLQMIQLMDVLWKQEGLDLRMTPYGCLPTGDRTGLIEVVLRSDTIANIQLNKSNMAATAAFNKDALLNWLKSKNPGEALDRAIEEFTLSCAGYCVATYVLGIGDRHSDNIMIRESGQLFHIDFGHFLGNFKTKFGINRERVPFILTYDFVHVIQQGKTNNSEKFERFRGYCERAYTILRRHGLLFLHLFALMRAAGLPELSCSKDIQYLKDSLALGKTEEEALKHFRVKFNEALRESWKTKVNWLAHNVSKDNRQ
# [17] = molecular target: T3, Phosphatidylinositol 4,5-bisphosphate 3-kinase catalytic subunit delta isoform (Homo sapiens); settings: at 1 µM
# [18] = molecular target: Phosphatidylinositol 4-kinase beta (Homo sapiens) (UniProt Q9UBF8); settings: at 0.1 µM
# [19] = molecular target: Phosphatidylinositol 4-kinase beta (Homo sapiens) (UniProt Q9UBF8); settings: at 1 µM
# [20] = molecular target: Sphingosine kinase 1 (Homo sapiens) (UniProt Q9NYA1); settings: at 0.1 µM;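 note: mean percent inhibition of SPHK1 activity, measured within the GSK PKIS screening panel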
# Sphingosine kinase 1 (Homo sapiens), sequence (Q9NYA1 whole entry): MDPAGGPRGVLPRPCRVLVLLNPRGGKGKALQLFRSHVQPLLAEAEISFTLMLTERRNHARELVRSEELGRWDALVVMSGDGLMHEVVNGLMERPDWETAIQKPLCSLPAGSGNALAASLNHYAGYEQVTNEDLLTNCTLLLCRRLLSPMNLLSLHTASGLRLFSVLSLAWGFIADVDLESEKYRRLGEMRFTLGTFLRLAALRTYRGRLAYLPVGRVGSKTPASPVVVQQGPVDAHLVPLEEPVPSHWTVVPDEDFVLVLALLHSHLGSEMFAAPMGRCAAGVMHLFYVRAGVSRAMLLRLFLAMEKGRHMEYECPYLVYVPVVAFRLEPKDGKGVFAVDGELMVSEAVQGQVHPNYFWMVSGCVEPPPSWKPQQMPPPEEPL
# Phosphatidylinositol 4-kinase beta (Homo sapiens), sequence (Q9UBF8 2-816 limits assumed): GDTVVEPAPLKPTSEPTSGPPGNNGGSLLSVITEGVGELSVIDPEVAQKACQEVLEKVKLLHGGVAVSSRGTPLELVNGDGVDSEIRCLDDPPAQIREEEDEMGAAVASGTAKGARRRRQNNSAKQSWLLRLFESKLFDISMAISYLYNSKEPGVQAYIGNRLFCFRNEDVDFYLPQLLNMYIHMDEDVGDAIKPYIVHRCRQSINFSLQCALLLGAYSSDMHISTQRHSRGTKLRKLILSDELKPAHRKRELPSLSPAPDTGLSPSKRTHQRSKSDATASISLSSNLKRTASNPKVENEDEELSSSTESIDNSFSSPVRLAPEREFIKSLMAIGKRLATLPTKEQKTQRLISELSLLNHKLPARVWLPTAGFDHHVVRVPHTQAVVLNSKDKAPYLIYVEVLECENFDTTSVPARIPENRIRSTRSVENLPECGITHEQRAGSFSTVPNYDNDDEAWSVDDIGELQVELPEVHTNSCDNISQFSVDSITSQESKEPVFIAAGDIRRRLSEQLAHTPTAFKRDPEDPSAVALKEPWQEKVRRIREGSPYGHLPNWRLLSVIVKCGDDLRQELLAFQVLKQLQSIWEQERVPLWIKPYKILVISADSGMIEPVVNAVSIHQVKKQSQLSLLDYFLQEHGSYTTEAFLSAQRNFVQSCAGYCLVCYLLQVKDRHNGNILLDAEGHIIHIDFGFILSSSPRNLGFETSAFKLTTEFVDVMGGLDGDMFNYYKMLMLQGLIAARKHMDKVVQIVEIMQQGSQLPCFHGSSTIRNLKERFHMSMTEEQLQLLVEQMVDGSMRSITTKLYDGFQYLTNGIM
# Mitogen-activated protein kinase 11 (Homo sapiens), sequence (Q15759 whole entry): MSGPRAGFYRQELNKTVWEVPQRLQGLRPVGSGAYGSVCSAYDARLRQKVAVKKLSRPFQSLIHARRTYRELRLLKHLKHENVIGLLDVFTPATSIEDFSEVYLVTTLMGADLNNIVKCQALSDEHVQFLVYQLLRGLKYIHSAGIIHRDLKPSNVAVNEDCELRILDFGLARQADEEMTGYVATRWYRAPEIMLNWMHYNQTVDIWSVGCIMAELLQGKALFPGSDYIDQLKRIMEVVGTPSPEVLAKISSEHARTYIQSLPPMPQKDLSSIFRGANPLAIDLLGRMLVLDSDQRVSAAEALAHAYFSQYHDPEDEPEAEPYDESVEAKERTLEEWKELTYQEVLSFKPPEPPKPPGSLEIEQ
# Mitogen-activated protein kinase 3 (Homo sapiens), sequence (P27361 whole entry): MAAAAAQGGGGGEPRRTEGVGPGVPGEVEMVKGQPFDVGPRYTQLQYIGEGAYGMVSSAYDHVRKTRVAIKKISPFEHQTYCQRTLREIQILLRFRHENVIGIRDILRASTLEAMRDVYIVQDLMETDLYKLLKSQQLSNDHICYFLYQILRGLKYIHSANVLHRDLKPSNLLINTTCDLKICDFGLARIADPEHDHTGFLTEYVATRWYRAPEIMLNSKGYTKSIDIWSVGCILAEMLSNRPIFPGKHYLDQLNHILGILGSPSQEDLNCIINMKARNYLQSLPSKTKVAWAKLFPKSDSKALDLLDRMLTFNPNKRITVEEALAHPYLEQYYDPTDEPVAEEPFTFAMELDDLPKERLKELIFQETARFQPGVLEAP
# Mitogen-activated protein kinase 14 (Homo sapiens), sequence (Q16539 whole entry): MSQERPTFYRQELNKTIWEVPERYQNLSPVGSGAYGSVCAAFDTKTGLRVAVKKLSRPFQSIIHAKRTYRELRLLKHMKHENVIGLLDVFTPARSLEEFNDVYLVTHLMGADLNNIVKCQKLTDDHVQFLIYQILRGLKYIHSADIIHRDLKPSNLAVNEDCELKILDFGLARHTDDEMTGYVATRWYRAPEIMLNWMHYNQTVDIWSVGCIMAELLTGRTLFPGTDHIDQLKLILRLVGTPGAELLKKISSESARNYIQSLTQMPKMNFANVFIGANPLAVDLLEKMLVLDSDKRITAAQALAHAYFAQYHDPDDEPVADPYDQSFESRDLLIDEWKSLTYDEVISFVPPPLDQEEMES
# SRSF protein kinase 3 (Homo sapiens), sequence (Q9UPE1 whole entry): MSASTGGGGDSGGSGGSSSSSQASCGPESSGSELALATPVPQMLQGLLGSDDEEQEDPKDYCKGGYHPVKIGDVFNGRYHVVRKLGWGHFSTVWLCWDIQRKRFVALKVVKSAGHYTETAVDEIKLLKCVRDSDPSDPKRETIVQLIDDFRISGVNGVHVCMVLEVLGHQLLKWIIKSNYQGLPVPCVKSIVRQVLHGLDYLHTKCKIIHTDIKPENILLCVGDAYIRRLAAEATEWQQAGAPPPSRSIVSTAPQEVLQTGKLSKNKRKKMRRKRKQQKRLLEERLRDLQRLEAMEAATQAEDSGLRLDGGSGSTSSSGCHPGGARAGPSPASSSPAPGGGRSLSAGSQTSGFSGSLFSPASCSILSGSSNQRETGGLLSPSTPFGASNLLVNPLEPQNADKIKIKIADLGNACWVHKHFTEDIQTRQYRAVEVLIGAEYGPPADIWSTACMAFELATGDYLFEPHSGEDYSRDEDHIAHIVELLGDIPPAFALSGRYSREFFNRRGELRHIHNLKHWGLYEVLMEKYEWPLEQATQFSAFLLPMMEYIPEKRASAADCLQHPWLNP
# Phosphatidylinositol 4,5-bisphosphate 3-kinase catalytic subunit alpha isoform (Homo sapiens), sequence (P42336 whole entry, canonical isoform): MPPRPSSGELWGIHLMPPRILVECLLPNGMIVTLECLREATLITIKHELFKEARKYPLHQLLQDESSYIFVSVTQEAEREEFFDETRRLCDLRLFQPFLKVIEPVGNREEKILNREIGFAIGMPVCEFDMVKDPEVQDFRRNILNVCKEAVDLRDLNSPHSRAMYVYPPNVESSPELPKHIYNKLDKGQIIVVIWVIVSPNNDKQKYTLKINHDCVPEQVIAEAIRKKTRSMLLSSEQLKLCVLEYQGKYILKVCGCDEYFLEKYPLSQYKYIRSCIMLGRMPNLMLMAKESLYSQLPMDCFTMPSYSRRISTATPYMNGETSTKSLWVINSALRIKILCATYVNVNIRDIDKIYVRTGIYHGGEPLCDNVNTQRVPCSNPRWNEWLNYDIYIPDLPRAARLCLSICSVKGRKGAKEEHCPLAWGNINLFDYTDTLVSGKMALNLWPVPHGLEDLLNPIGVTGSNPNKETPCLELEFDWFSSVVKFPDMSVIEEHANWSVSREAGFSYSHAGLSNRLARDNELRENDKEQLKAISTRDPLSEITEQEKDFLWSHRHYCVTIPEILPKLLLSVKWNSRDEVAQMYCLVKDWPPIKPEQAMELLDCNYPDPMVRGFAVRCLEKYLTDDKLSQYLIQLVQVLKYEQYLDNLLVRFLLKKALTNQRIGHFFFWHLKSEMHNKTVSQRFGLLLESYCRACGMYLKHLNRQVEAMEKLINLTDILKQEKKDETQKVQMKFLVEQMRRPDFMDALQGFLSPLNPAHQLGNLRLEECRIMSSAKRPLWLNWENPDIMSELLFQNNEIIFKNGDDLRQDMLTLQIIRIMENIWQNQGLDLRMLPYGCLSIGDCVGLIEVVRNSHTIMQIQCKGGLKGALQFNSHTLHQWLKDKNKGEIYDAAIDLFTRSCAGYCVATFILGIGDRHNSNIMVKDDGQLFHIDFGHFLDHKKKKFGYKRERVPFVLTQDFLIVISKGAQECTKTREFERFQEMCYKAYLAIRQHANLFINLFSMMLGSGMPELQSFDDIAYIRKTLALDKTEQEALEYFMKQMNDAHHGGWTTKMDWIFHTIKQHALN
# SRSF protein kinase 1 (Homo sapiens), sequence (Q96SB4 whole entry, canonical isoform): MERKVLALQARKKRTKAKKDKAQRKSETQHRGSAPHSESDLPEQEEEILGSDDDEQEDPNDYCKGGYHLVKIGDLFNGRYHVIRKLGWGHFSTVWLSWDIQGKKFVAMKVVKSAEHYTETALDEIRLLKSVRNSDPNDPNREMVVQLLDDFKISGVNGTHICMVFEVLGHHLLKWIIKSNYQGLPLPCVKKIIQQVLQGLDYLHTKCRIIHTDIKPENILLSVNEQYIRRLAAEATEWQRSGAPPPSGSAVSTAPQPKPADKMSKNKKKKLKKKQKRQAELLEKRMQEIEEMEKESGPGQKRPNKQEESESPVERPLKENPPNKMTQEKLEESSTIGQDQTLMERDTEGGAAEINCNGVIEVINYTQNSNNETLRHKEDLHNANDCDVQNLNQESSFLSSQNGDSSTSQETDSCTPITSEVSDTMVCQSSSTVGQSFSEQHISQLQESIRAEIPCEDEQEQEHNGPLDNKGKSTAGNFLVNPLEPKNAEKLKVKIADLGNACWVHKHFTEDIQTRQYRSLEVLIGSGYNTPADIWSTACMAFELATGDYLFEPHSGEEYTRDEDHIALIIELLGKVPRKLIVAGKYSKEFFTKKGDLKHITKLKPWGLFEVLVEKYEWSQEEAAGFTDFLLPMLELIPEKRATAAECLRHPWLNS
SMILES,inhibition [1],inhibition [2],inhibition [3],inhibition [4],inhibition [5],inhibition [6],inhibition [7],inhibition [8],inhibition [9],inhibition [10],inhibition [11],inhibition [12],inhibition [13],inhibition [14],inhibition [15],inhibition [16],inhibition [17],inhibition [18],inhibition [19],inhibition [20]
COc1ccc(C2=C(N3CCc4ccccc43)C(=O)NC2=O)cc1,5.25%,0.52%,1.43%,3.41%,12.2%,4.81%,8.67%,-0.17%,3.67%,12%,3.4%,-1.12%,0.76%,6.53%,12.6%,5.26%,9.11%,3.23%,-7.57%,0.25%
CS(=O)(=O)CCNCc1cc(-c2cc3c(Nc4ccc(OCc5cccc(F)c5)c(Cl)c4)ncnc3s2)cs1,4.92%,0.81%,-0.39%,7.29%,8.32%,1.8%,3.36%,5.45%,6.67%,4.58%,6%,-3.5%,-2.78%,4.7%,5.78%,0.67%,7.33%,-1.24%,3.94%,1.57%
CCc1cccc(CC)c1/C=C/c1cncc(C(=O)NC)c1,1.29%,1.81%,0.49%,3.92%,8.94%,4.41%,4.99%,-0.46%,4.25%,-2.91%,1.19%,-1.77%,-2.98%,1.54%,1.36%,4.84%,3.62%,-2.02%,-0.43%,0.93%
CN(C)CCOc1ccc(-c2cc(-c3ccc4c(c3)CCC4=NO)c(-c3ccncc3)o2)cc1,1.25%,-6.42%,-1.92%,-0.58%,0.13%,-0.55%,1.57%,-1.01%,-2.49%,-0.25%,-0.32%,-1.96%,-0.37%,-0.14%,1.74%,2.02%,6.39%,3.66%,2.02%,-0.35%
COc1ccc(-c2ccc3c(NC(=O)C4CC4)n[nH]c3n2)cc1,4.66%,-1.22%,1.44%,1.32%,5.28%,2.79%,8.84%,-0.41%,0.43%,1.27%,0.89%,-0.87%,1.03%,1.49%,0.27%,-0.49%,-0.82%,-2.64%,-0.19%,0.68%
COC(=O)Nc1nc2ccc(Sc3ccc(NC(=O)Nc4cc(C(F)(F)F)ccc4F)cc3)cc2[nH]1,1.55%,0.07%,8.97%,5.88%,39.3%,3.62%,34.3%,1.98%,2.44%,0.78%,2.22%,-1.15%,-0.09%,-1.35%,8.27%,0.7%,10.2%,1.21%,-4.04%,0.39%
O=C(Nc1n[nH]c2cc(-c3cc(F)ccc3F)ccc12)C1CC1,0.63%,-2.33%,-2.21%,1.76%,8.79%,3.95%,7.57%,-0.68%,4.17%,0.34%,2.66%,-2.08%,-4.65%,1.92%,3.65%,2.22%,4.33%,-2.33%,3.14%,0.01%
COc1cccc(/C=N/Nc2ncnc3c2cnn3-c2cccc(OC)c2)c1,2.47%,-1.31%,-0.75%,5.18%,5.34%,2.68%,2.6%,4%,4.61%,3.43%,4.21%,-3.08%,-2.5%,4.36%,1.65%,0.9%,1.58%,3.72%,2.27%,2.07%
COc1cc2ncn(-c3cc(OCCc4ccccc4)c(C(N)=O)s3)c2cc1OC,0.82%,-1.68%,0.18%,4.09%,13.1%,3.65%,2.87%,4.25%,1.8%,-0.53%,1.89%,-2.73%,-4.19%,2.08%,3.83%,2.55%,5.55%,-0.92%,3.17%,-0.54%
O=C(NCC1CC1)c1ccc(-c2cccc(C(=O)NC3CC3)c2)cc1,0.8%,1.6%,1.04%,1.13%,13.9%,2.37%,7.97%,1.41%,3.97%,4.08%,1.8%,-1.5%,-3.41%,1.61%,1.53%,1.94%,2.38%,-4.62%,-1.95%,0.53%
C[C@@H](Oc1cc(-n2cnc3ccc(OCC4CCN(C)CC4)cc32)sc1C(N)=O)c1ccccc1Cl,7.74%,0.89%,0.11%,5.8%,6.58%,3.71%,5.93%,5.74%,6.23%,3.48%,6.25%,-2.59%,-1.67%,8.19%,27.3%,15.6%,74.6%,-6.34%,–,1.45%
COc1cc(Nc2ncc(-c3ccccc3)o2)cc(OC)c1OC,1.29%,-0.22%,0.18%,-3.46%,-4.25%,1.4%,0.04%,-0.94%,-1.63%,-1.8%,-1.06%,2.19%,1%,0.99%,2.57%,2.6%,11.4%,11.5%,7.23%,1.38%
CS(=O)(=O)CCNCc1ccc(-c2ccc3ncnc(Nc4ccc(OCc5ccccc5)c(Br)c4)c3c2)o1,4.46%,-5.29%,-0.77%,6.51%,5.46%,3.98%,5.45%,4.88%,3.53%,3.43%,3.4%,-3.23%,-2.26%,3.6%,1.93%,0.72%,2.81%,-4.04%,-0.22%,-0.92%
COc1ccc2ncn(-c3cc(O[C@H](C)c4ccccc4Cl)c(C(N)=O)s3)c2c1,3.04%,-3.56%,-0.27%,6.99%,6.3%,2.23%,4.3%,5.14%,4.31%,3.31%,4.09%,-1.6%,-1.38%,3.9%,4.87%,1.95%,17.5%,1.3%,-2.87%,1.65%
C#Cc1cccc(Nc2ncnc3ccc(OCCCCNCCS(C)(=O)=O)cc23)c1,5.78%,-1.8%,-2.44%,3.36%,13.9%,4.69%,7.25%,6.43%,4.8%,1.66%,3.54%,-1.38%,-0.94%,5%,4.83%,2.6%,5.7%,-2.49%,-1.03%,5.65%
Fc1ccc(-c2ncn(C3CCNCC3)c2-c2ccnc(Oc3ccc(Oc4ccccc4)cc3)n2)cc1,5.57%,4.51%,-0.81%,–,–,–,–,–,–,–,–,-3.18%,-2.43%,3.74%,2.92%,-0.16%,2.82%,-2.22%,5.8%,1.17%
Cc1ccc(C(=O)NC2CCC2)cc1-c1ccc(C(=O)NCC2CC2)cc1,2.32%,-2.8%,-1.15%,–,–,10.7%,48.2%,1.41%,2.78%,3.67%,1.52%,-1.15%,-3.91%,1.03%,2.46%,0.19%,3.4%,-3.28%,0.35%,0.24%
NS(=O)(=O)c1ccc(N/N=C2\C(=O)Nc3ccc(-c4cnco4)cc32)cc1,3.04%,-2.14%,-0.18%,2.88%,2.83%,0.43%,2.84%,2.15%,2.61%,2.22%,5.43%,-1.9%,-0.75%,1.34%,-0.11%,0.72%,-0.54%,1.44%,2.18%,-0.25%
CN1CCN(CCCNc2nc3ccc(Oc4ccc(NC(=O)Nc5cc(C(F)(F)F)ccc5F)cc4)cc3[nH]2)CC1,0.83%,2.09%,4.1%,8.14%,51.8%,5.1%,22.1%,0.46%,1.31%,-0.38%,1.58%,-1.48%,-3.44%,2.13%,0.9%,1.3%,7.49%,1.45%,-2.72%,-1.28%
NC(=O)c1ccc(Oc2nccc(-c3c(-c4ccc(F)cc4)ncn3C3CCNCC3)n2)cc1,5.38%,1.1%,-0.11%,–,–,–,–,–,–,–,–,-2.65%,-1.89%,6.13%,8.85%,0.53%,5.87%,2.26%,2.71%,2.48%
Cc1nnc(-c2ccc(C)c(-c3ccc(C(=O)NCc4ccc(Cl)cc4)cc3)c2)o1,3.65%,-1.7%,-0.7%,9.97%,54.2%,6.73%,27.7%,1.96%,3.99%,1.42%,3.42%,-1.29%,-1.82%,3.66%,2.48%,2.02%,3.9%,–,-0.13%,0.23%
